A number with no mark means an inactive call. How the calls were made is not given here.
molecular target: Pantothenate synthetase (Mycobacterium tuberculosis (strain ATCC 25618 / H37Rv)) (UniProt P9WIL5); experiment: Recombinant Mtb pantothenate synthetase (PanC) inhibitors, coupled enzyme, confirmatory (AID 375); conditions: coupled enzyme assay; at 10 µM, stronger effect = higher value;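 further: 0% = full reaction with vehicle and 100% = no enzyme background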
Sequence (P9WIL5 whole entry, looked up): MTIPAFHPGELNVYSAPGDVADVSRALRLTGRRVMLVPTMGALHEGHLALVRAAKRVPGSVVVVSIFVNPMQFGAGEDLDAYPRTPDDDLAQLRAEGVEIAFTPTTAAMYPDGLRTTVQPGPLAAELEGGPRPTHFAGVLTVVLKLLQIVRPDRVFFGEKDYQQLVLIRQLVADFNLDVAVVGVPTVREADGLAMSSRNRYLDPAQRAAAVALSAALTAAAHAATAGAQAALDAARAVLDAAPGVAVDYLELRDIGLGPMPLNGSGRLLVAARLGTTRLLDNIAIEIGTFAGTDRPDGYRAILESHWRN

Structure (SMILES) | inhibition
CCC(=O)O[C@@H]1CC(=O)O[C@H](C)CC=CC=C[C@@H](O)[C@H](C)C[C@H](CC=O)[C@H](O[C@H]2O[C@H](C)[C@@H](O[C@H]3C[C@@](C)(O)[C@@H](OC(=O)CC)[C@H](C)O3)[C@H](N(C)C)[C@H]2O)[C@H]1OC | 4%
Cn1c(=O)c2c(ncn2CC(O)CNc2ccc(Cl)cc2)n(C)c1=O (centres undefined) | 0%
COc1ccc(-n2nc(C(=O)Nc3ccc4c(c3)OCO4)c3c4ccccc4n(C)c3c2=O)cc1 | 2%
CC(=O)c1cc(F)c(N2CCN(C(=O)Cc3ccccc3)CC2)cc1C | 0%
CCOC(=O)c1nnn(CC(=O)Nc2cccc(OC)c2)c1C(=O)OCC | 9%
O=C(c1ccc2c(c1)c(=O)oc1ccccc12)N1CCCCC1 | 6%
CC(=O)Nc1cc(NC(C)=O)cc(C(=O)OCC(=O)N2CC(C)OC(C)C2)c1 (centres undefined) | 2%
NS(=O)(=O)c1cc2c(cc1Cl)NC(C1C[C@H]3C=C[C@@H]1C3)NS2(=O)=O (some centres undefined) | 0%
N#CCCN1CCN(S(=O)(=O)c2ccc(S(=O)(=O)NC3CCCCC3)cc2)CC1 | 0%
CCn1ncc(C2=NOC(C(=O)Nc3ccc4c(c3)OCO4)C2)c1C (centres undefined) | 0%
COc1ccc(-c2nc(C)c(C(C)=O)n2O)cc1OC | 0%
Oc1c(Cl)cc(Cl)cc1Sc1cc(Cl)cc(Cl)c1O | 0%
O=C(Cn1cnc2sc(-c3ccccc3)cc2c1=O)N1CCOCC1 | 9%
O=C(O)CCC1(C(=O)O)OCCc2ccccc21 (centres undefined) | 8%

Source: PubChem BioAssay
